HCV inh = qHTS Assay for Inhibitors of Hepatitis C Virus (HCV). AID 651820, 2012. Huh7.5.1 HCVcc-Cre infection, luciferase reporter, 44 h. Potency, µM (doses to about 41.8 µM), actives largely listed as inhibitors. hit rate 3.4% among 340,000
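After 44 h co-culture of compound, cells and HCVcc-Cre (~0.5 moi), substrate is added for 15 min at room temperature and luciferase measured over 15 sec. Cells were seeded at 1,000/well and pre-cultured 4 h.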
AMA1 RON2 block = qHTS for Inhibitors of AMA1-RON; Towards Development of Antimalarial Drug Lead: Primary Screen; AlphaScreen AMA1-biotinylated RON2 peptide binding; Plasmodium falciparum AMA1 (3D7) - RON2 peptide interaction; AID 720542, 2013; Potency, µM (titrated, usually from 58.2 µM), most hits filed as inhibitors; hit rate 0.2% among 360,000; also: nearly all actives have a fitted effect of over 45% in size
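AMA1 (3D7) with his tag at 25 nM final met compounds first, then biotinylated RON2 peptide at 25 nM; detection used donor plus acceptor beads, 10 µg/mL apiece, read by AlphaScreen after 30 min at room temperature.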
Pf growth 96h = Primary qHTS for delayed death inhibitors of the malarial parasite plastid, 96 hour incubation; Potency, µM (top dose mostly 28.7 µM), most hits filed as inhibitors; P. falciparum luciferase reporter growth, 96 h; AID 504834, 2011; hit rate 6.9% among 320,000
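Cell-based qHTS: luciferase-tagged P. falciparum in erythrocytes (2% hematocrit, 0.05% parasitemia final) incubated with compounds for 96 hours, 37 C, 5% CO2; luciferase detection reagent then added and luminescence measured.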
AmpC no deterg = qHTS Inhibitors of AmpC Beta-Lactamase (assay without detergent). AID 485341, 2010. AmpC nitrocefin hydrolysis, absorbance 480 nm, 0.0001% Triton. hit rate 0.52% among 330,000. P00811. Potency, µM (titrated, usually from 57.1 µM), hits mostly inhibitors; also: nearly all actives have a fitted effect of over 20% in size
Target sequence (P00811 whole entry, looked up): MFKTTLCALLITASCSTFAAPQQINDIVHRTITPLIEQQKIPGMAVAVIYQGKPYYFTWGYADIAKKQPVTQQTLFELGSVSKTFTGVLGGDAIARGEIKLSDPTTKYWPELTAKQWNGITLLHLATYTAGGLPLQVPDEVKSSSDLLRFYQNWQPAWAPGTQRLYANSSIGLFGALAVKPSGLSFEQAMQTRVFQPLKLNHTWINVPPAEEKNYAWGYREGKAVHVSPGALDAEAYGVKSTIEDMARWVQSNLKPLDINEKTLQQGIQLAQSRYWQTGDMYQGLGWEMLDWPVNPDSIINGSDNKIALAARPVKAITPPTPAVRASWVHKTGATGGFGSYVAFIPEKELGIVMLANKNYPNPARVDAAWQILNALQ
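20 mM phosphate pH 7.0 + 0.01% (detergent screen) or 0.0001% Triton X-100; 5.3 nM AmpC reagent; cpd preinc 15 min RT; nitrocefin (800 uM stock) to start; A480 q20 s × 4 min; Activity was normalised to no-enzyme and no-compound control wells.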
Pf growth 48h = Primary qHTS for delayed death inhibitors of the malarial parasite plastid, 48 hour incubation; P. falciparum luciferase growth in erythrocytes, 48 h; Potency, µM (highest dose often 28.7 µM), actives largely listed as inhibitors; hit rate 5.9% among 310,000
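Firefly luciferase activity from engineered P. falciparum reports growth; inhibitors lower the luminescent signal. Cultures contained 2% hematocrit erythrocytes at 0.1% final parasitemia.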
AmpC inh detg = qHTS Inhibitors of AmpC Beta-Lactamase (assay with detergent); hit rate 0.041% among 370,000; Potency, µM (series often up to 114 µM), actives largely listed as inhibitors; AID 485294, 2010; P00811; AmpC hydrolysis of nitrocefin, absorbance 480 nm, 0.01% Triton; also: nearly all actives have a fitted effect of over 25% in size
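AmpC (5.3 nM in the dispensed reagent) in 20 mM phosphate pH 7.0 with 0.01% (detergent screen) or 0.0001% Triton X-100 was preincubated with compounds for 15 min at room temperature. Nitrocefin was then added from an 800 uM solution, and hydrolysis was followed at 480 nm.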
Of the large screens only hits and unclear results are named; the others gave an inactive call. Sampled rows, rich in hits. Any-hit rate of the full collection: about 11%. Calls follow the shape of the dose curve; as a rule, active = well fitted curve in the direction sought with a large enough effect; inconclusive = small, poorly fitted or top-dose-only effect, or another doubt; inactive = no such curve, though single readings can be large; an effect the other way counts as inactive or inconclusive.

FC(F)(F)c1ccccc1-n1ccnc1	HCV inh inconclusive, Pf growth 48h inconclusive, AmpC inh detg inconclusive
CCOC(=O)c1ccccc1NC(=O)c1nn(-c2ccc(C)cc2)c(=O)n(C)c1=O	none (no result: HCV inh, AMA1 RON2 block, Pf growth 96h, AmpC no deterg, Pf growth 48h)
CC(C)Cn1cc(NC(=O)N2CCN(c3ccccc3F)CC2)c2ccccc2c1=O	none (no result: HCV inh, AMA1 RON2 block, Pf growth 96h, AmpC no deterg, Pf growth 48h)
CCc1cc(N2CCOCC2)cc2c1[nH]c1ccccc12	HCV inh 7.1µM, Pf growth 96h inconclusive
Cc1ccc(NC(=O)CCn2nc(-c3ccccc3)c3ccccc3c2=O)c(C)c1	none (no result: HCV inh, AMA1 RON2 block, Pf growth 96h, AmpC no deterg, Pf growth 48h)
CCC(C(=O)NCc1ccc(C)cc1)c1ccccc1 (centres undefined)	Pf growth 96h 15µM
O=C1CN(C(=O)CSc2nc3ccccc3c(=O)n2Cc2ccc(F)cc2)c2ccccc2N1	HCV inh inconclusive, Pf growth 96h 2.6µM, Pf growth 48h 12µM
Cc1ccc(NC(=O)CCNS(=O)(=O)c2ccc3c(c2)CCC(=O)N3)cc1F	Pf growth 96h 9.3µM
CCOc1ccc(/C=C/C(=O)NC2CCCCC2)cc1	Pf growth 96h inconclusive
Cc1nc2ccccc2c2oc(C(=O)NCc3ccc4c(c3)OCO4)cc12	HCV inh 8.9µM, Pf growth 96h inconclusive
O=C(CCC1CCCN(C(=O)COc2ccccc2)C1)N1CCN(c2ccccn2)CC1 (centres undefined)	Pf growth 48h 10.4µM
CCOc1cccc(/C=N/NC(=O)c2cc(C3CC3)[nH]n2)c1O	HCV inh 11µM, Pf growth 96h inconclusive
CCC(C(=O)Nc1ccncc1)c1ccccc1 (centres undefined)	Pf growth 48h 4.7µM
O=C(CN1C(=O)c2ccccc2S1(=O)=O)NCc1ccc2c(c1)OCO2	Pf growth 96h 9.3µM
Cc1ccc(C)c(CSc2cn(CC(=O)N3CCCC3)c3ccccc23)c1	none (no result: HCV inh, AMA1 RON2 block, Pf growth 96h, AmpC no deterg, Pf growth 48h)
CCCn1cc(S(=O)(=O)c2ccccc2)c(=O)c2cc(F)c(N3CCCCCC3)cc21	none (no result: HCV inh, AMA1 RON2 block, Pf growth 96h, AmpC no deterg, Pf growth 48h)
O=C(NC1CCCCC1)C(=O)N(Cc1cccnc1)C(C(=O)NCc1ccco1)c1ccccc1 (centres undefined)	Pf growth 96h 5.2µM (no result: HCV inh, AMA1 RON2 block)
CCN1CCN(C(c2ccc(SC)cc2)c2c(O)cc(C)n(CCOC)c2=O)CC1 (centres undefined)	none (no result: HCV inh, AMA1 RON2 block, Pf growth 96h, AmpC no deterg, Pf growth 48h)
C#CCN(C(=O)CC1C(=O)NCCN1C/C=C/c1ccccc1)C1CCCCC1 (centres undefined)	Pf growth 96h 4.7µM
Cc1c(C(=O)NCc2ccc(Cl)cc2)sc2nc3n(c(=O)c12)CCCCC3	none (no result: HCV inh, AMA1 RON2 block, Pf growth 96h, AmpC no deterg, Pf growth 48h)
Cc1ccc(CCNC(=O)c2cc3sccc3n2Cc2ccc(C)cc2)cc1	none (no result: HCV inh, AMA1 RON2 block, Pf growth 96h, AmpC no deterg, Pf growth 48h)
Cn1c(=O)c2c(nc(SCC(=O)c3ccccc3F)n2C)n(C)c1=O	Pf growth 96h 1.9µM (no result: HCV inh, AMA1 RON2 block)
Cc1cccc(NC(=O)C(NS(=O)(=O)c2ccc3c(c2)CCC(=O)N3)c2ccccc2)n1 (centres undefined)	Pf growth 96h 10µM, AmpC no deterg 25µM
CN(C)S(=O)(=O)c1ccc(N2CCCC2)c(C(=O)N2CCN(S(=O)(=O)c3ccc(F)cc3)CC2)c1	Pf growth 96h inconclusive, Pf growth 48h inconclusive
C=CCn1c(O)c(C(CC)=Nc2ccc(N(C)C)cc2)c(=O)[nH]c1=O	HCV inh inconclusive, AMA1 RON2 block inconclusive, Pf growth 96h 1.7µM, Pf growth 48h 0.66µM
O=S(=O)(c1ccccc1)N1N=C(c2ccccc2)CC1c1ccccc1 (centres undefined)	Pf growth 96h inconclusive, Pf growth 48h inconclusive
Cc1c(Cl)cccc1NC(=O)CSc1nc(=O)n(CCN2CCOCC2)c2c1CCC2	none (no result: HCV inh, AMA1 RON2 block, Pf growth 96h, AmpC no deterg, Pf growth 48h)
CCN(CC)S(=O)(=O)c1ccc(N2CCCC2)c(NC(=O)c2ccc(OC)cc2OC)c1	HCV inh inconclusive, Pf growth 96h inconclusive, Pf growth 48h 13µM
COc1ccc(CCN2C(=O)N(c3cccc(C)c3)C(=O)C2CC(=O)Nc2ccccc2)cc1OC (centres undefined)	none (no result: HCV inh, AMA1 RON2 block, Pf growth 96h, AmpC no deterg, Pf growth 48h)

Source: PubChem (National Center for Advancing Translational Sciences (NCATS))
